Compound activity from PubChem BioAssay.
Shown are actives, neighbours in structure and some others; about 19% of the full set was active somewhere.
Shiga toxin inh: Shiga toxin inhibition; AID 2315; Vero cells, Shiga toxin protein synthesis inhibition reporter; actives 9.2% (n = 290,000); inhibition, % at 38.7 µM; in the data active = inhibition mostly above about 28%, no sharp cut-off; inactive = mostly below about 43%
Pf growth 48h: P. falciparum growth inhibition at 48 hours (one generation). actives 5.9% (n = 310,000). Potency, µM (top dose mostly 28.7 µM), usual class: inhibitors. P. falciparum luciferase growth in erythrocytes, 48 h
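Growth was read as firefly luciferase luminescence after a 48 h, 37 C, 5% CO2 exposure of compounds to reporter-bearing P. falciparum cultures (0.1% parasitemia, 2% hematocrit final) in Albumax-supplemented RPMI 1640.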
SARS PLpro yeast: SARS-CoV PLP inhibition in yeast | AID 485353 | Potency, µM (top dose mostly 32.9 µM), hits mostly activators | actives 0.19% (n = 330,000) | S. cerevisiae expressing SARS-CoV PLpro, growth rescue; calls by dose curve; note: nearly all actives have a fitted effect of over 55% in size
CHX counter: counter-screen hit for Shiga toxin inhibitors, cycloheximide; cell reporter, cycloheximide protein synthesis inhibition counterscreen; max response, %; AID 2314; actives 12% (n = 300,000); in the data active = max response mostly above about 13%, no sharp cut-off; inactive = mostly below about 14%; note: read at 38.3 µM for the half of the compounds with a filed dose
AMA1-RON2 inh: inhibitors of Plasmodium falciparum AMA1-RON2 interaction. actives 0.2% (n = 360,000). Potency, µM (series often up to 58.2 µM), actives largely listed as inhibitors. AID 720542. AlphaScreen AMA1-biotinylated RON2 peptide binding; note: nearly all actives have a fitted effect of over 45% in size
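AMA1 (3D7) with his tag at 25 nM final met compounds first, then biotinylated RON2 peptide at 25 nM; detection used donor plus acceptor beads, 10 µg/mL apiece, read by AlphaScreen after 30 min at room temperature.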
Pf growth 96h: P. falciparum growth inhibition at 96 hours; actives 6.9% (n = 320,000); P. falciparum luciferase reporter growth, 96 h; Potency, µM (top dose mostly 28.7 µM), most hits filed as inhibitors
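96 h incubation, 37 C, 5% CO2, of luciferase-reporter P. falciparum-infected RBCs (2% hematocrit, 0.05% parasitemia final) with test compounds; endpoint luminescence.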
Of the large screens only hits and unclear results are named; the others gave an inactive call. Unless noted, calls come from the whole dose curve; as a rule, active = well fitted curve in the direction sought with a large enough effect; inconclusive = small, poorly fitted or top-dose-only effect, or another doubt; inactive = no such curve, though single readings can be large; an effect the other way counts as inactive or inconclusive.

CC(C)C(=O)Nc1cccc(NC(=O)c2cccc(F)c2)c1	none
COc1cccc(-c2cc(C(=O)N3CCCCC3C)no2)c1 (stereo not given)	Shiga toxin inh 105, CHX counter 28, Pf growth 96h inconclusive
Cn1ncc2c(N3CCN(c4ccccc4F)CC3)ncnc21	Pf growth 48h inconclusive, CHX counter 13.1 (no result: Pf growth 96h)
CCOC(=O)C1CCN(C(=O)Nc2cc(Cl)cc(Cl)c2)CC1	none
COc1ccc(NC(=O)c2cc(C3CCCCN3S(C)(=O)=O)on2)c(C)c1 (stereo not given)	none (no result: Shiga toxin inh, Pf growth 48h, SARS PLpro yeast, CHX counter, Pf growth 96h)
COc1ccc(C2CC(=O)c3cnc(N4CCN(Cc5ccccc5)CC4)nc3C2)cc1 (stereo not given)	Pf growth 48h 12µM
Cc1cccc(CN2CCN(C(C)C(=O)NC(C)c3ccccc3)CC2)c1 (stereo not given)	none
CCc1nc2ccc(C(=O)N3CCN(c4ccccc4)CC3)cn2c1N(CCC(C)C)CCN(C)C	none (no result: Shiga toxin inh, Pf growth 48h, SARS PLpro yeast, CHX counter, Pf growth 96h)
O=C(NC1CCCCCC1)C(=S)NCc1ccccc1	Shiga toxin inh 62, CHX counter 39, Pf growth 96h inconclusive
O=C(COC(=O)Cc1ccccc1F)Nc1cccc(S(=O)(=O)NC2=NCCCCC2)c1	none
CCc1ccc(C(C(=O)NCc2ccc(OC)cc2)N(CCOC)C(=O)Cc2cccs2)cc1 (stereo not given)	Pf growth 48h 4.15µM, Pf growth 96h 1.47µM
COc1ccc(CNC(=O)C(c2ccc(C)o2)N(Cc2cccs2)C(=O)Cc2cccs2)cc1 (stereo not given)	Pf growth 48h 14.7µM
CN1CCc2c(sc(NC(=O)c3ccco3)c2C(N)=O)C1	Pf growth 48h inconclusive, CHX counter 17.2, Pf growth 96h inconclusive
Cc1cccc(-n2nc([N+](=O)[O-])c(=NC3CCN(Cc4ccccc4)CC3)n2O)c1	Pf growth 48h inconclusive, Pf growth 96h inconclusive
COc1ccc(OC)c(NC(=O)CCN2C(=O)c3ccccc3C2=O)c1	Pf growth 96h inconclusive
O=C(O)C1CCC(=O)N1Cc1ccccc1Cl (stereo not given)	Pf growth 96h 10.4µM
O=C(Nc1ccc(Cl)cc1)Nc1ccc2c(c1)N1CCN=C1S2	Pf growth 48h 0.738µM, AMA1-RON2 inh inconclusive, Pf growth 96h 2.08µM
COc1cc(OC)cc(C(=O)NC(=S)Nc2ccc(NC(=O)c3ccco3)cc2)c1	none
O=S(=O)(Nc1ccc(-c2nc3cccnc3s2)cc1)c1ccccc1F	Shiga toxin inh 91.8, CHX counter 49.8
CC(C)(C)C(=O)N1CCN(c2ccc3c(c2)C2CC3CCN2C(=O)OCc2ccccc2)CC1 (stereo not given)	none (no result: Shiga toxin inh, Pf growth 48h, SARS PLpro yeast, CHX counter, Pf growth 96h)
COc1ccc(/C=C2\SC(=N)N(c3ccc(F)cc3)C2=O)cc1OC	Pf growth 48h inconclusive
COC(=O)c1ccc(Cn2cnc3ccccc3c2=O)cc1	Pf growth 96h inconclusive
COc1ccc(CCNC(=O)COc2nsnc2N2CCOCC2)cc1OC	Pf growth 48h 1.9µM, Pf growth 96h inconclusive
COc1cc(C2C3=C(CCCC3=O)Nc3[nH]n(-c4ccccc4)c(=O)c32)ccc1O (stereo not given)	Pf growth 48h 5.2µM, Pf growth 96h inconclusive
O=C(NNC(=O)c1ccc(Cl)cc1Cl)c1csc(-c2cccnc2)n1	CHX counter 19.4
COc1ccc(C(=O)/C=C/Sc2nc3ccccc3o2)cc1	Shiga toxin inh 135, Pf growth 48h inconclusive, CHX counter 51
COc1ccc(/C=N/N2CCOCC2)cc1COc1ccc(Cl)cc1	none
Cc1ccc(C)c2[nH]c(=O)c(CN(CCN3CCCC3)C(=O)Nc3cccc(Cl)c3)cc12	Pf growth 48h 2.3µM
Cc1cc(S(=O)(=O)NCC(c2ccc3c(c2)OCO3)N2CCOCC2)ccc1F (stereo not given)	Pf growth 48h inconclusive, Pf growth 96h 14.7µM (no result: Shiga toxin inh, CHX counter)
CC(=O)Nc1ccccc1-c1nc2ccc(C(=O)N3CCN(c4ccccc4)CC3)cc2[nH]c1=O	Pf growth 96h inconclusive
Cc1ccc(-c2nnc(N3CC(C)OC(C)C3)c3ccccc23)cc1 (stereo not given)	Pf growth 48h inconclusive, Pf growth 96h inconclusive
N/C(=N\OC(=O)CCc1ccccc1)c1ccccc1Cl	Shiga toxin inh 107, CHX counter 28, Pf growth 96h inconclusive
CCc1n[nH]c(=S)n1/N=C/c1ccc(N(CC)CC)cc1	Pf growth 48h inconclusive, Pf growth 96h inconclusive
CC1CCCC(NC(=O)COC(=O)/C=C/c2ccc(S(=O)(=O)N3CCOCC3)cc2)C1C (stereo not given)	none
Cc1ccc(NC(=O)CCCNC(=O)c2ccc(Cl)cc2)nc1	Shiga toxin inh 62.6, CHX counter 29.3
CN(C(=O)CSc1nnc(-c2ccco2)n1C)C1CCCCC1	Pf growth 48h inconclusive (no result: Shiga toxin inh, CHX counter)
O=C(CCn1nnc2ccccc21)OCC(=O)c1ccc(F)cc1	none
CCOc1ccc(Cc2nc(N)nc(N)n2)cc1	Pf growth 48h inconclusive, Pf growth 96h inconclusive
COc1cccc(-c2csc(N3CCN(C(=S)NCC(C)C)CC3)n2)c1	Pf growth 48h 13µM, Pf growth 96h 15µM
Nc1nnnn1/N=C/c1cccc(O)c1	none
N#Cc1nc(Cc2ccccc2)oc1N1CCCC1	Shiga toxin inh 35, CHX counter 26
O=C(Nc1ccc(Cc2ccncc2)cc1)c1ccc(Cl)c([N+](=O)[O-])c1	Pf growth 48h inconclusive, CHX counter 8.6, Pf growth 96h inconclusive
COc1ccc(O)c(CN2CCCC(N3CCN(c4ccc(F)cc4)CC3)C2)c1 (stereo not given)	Pf growth 48h 4.1µM, Pf growth 96h inconclusive
COc1cc(CCCN2C(N)=NC[C@@H]2c2ccccc2)cc(OC)c1OC	Pf growth 48h 11.7µM, Pf growth 96h inconclusive
Cc1cc(C)c2c(n1)nn1c(NCCCN(C)C)cc(C)nc21	Pf growth 96h inconclusive
COc1cccc(C(=O)NNc2c3ccccc3nc3ccccc23)c1	Pf growth 48h inconclusive, AMA1-RON2 inh inconclusive, Pf growth 96h 11.7µM
Cc1cccc(NC(=O)NNC(=O)c2nn(C)cc2Br)c1	none
COc1ccc(C(C(=O)NC2CCCCC2)N(C(=O)c2ccccn2)c2cccnc2)cc1 (stereo not given)	none
c1csc(-c2nn3c(C4CCCCC4)nnc3s2)c1	none (no result: Shiga toxin inh, Pf growth 48h, SARS PLpro yeast, CHX counter, Pf growth 96h)
O=C(Nc1ccc(OC(F)(F)F)cc1)Nc1cccc([N+](=O)[O-])c1	Shiga toxin inh 58, Pf growth 48h 2.6µM, CHX counter 18, Pf growth 96h inconclusive
CC(C)(C)NC(=O)CCSc1nnc(-c2ccco2)o1	CHX counter 27.0
COC(=O)C1=C(C(=O)OC)C(C(=O)OC)C(C(=O)OC)C(C(=O)OC)(C(=O)OC)C(C(=O)OC)=C1C(=O)OC (stereo not given)	none (no result: Shiga toxin inh, Pf growth 48h, SARS PLpro yeast, CHX counter, Pf growth 96h)
COc1cc(NC(=O)c2cc3ccccc3cc2O)c(OC)cc1Cl	Shiga toxin inh 63, Pf growth 48h 2.1µM, CHX counter 19, Pf growth 96h 1.3µM
CN(CC(=O)Nc1ccc(F)cc1)C(=O)CSc1nnc(Cc2ccccc2)o1	none (no result: Shiga toxin inh, Pf growth 48h, CHX counter, Pf growth 96h)
Cc1cccc(N2C(=O)/C(=C/c3ccccn3)SC2=S)c1	none
Cc1ccc(C)c(-n2cc[nH]c2=S)c1	SARS PLpro yeast inconclusive
CCOC(=O)C1C(O)=CC(=O)CC1c1ccccc1 (stereo not given)	Pf growth 48h inconclusive (no result: Shiga toxin inh, CHX counter)
CC(C)C1OC(c2cccc(NC(=O)c3cccs3)c2)OCC1(C)C (stereo not given)	Pf growth 48h 1.9µM, Pf growth 96h inconclusive
O=C1CN(C(=O)COC(=O)CCC(=O)c2ccc(F)cc2)c2ccccc2N1	none (no result: Shiga toxin inh, Pf growth 48h, CHX counter, Pf growth 96h)
